HCMV inh: qHTS Assay for inhibitors of the human cytomegalovirus (HCMV). HFF cells, HCMV-luciferase reporter, 72 h; stronger effect = lower value. activity change, negative = inhibition, % at 57.5 µM. actives 4.5% (n = 410,000); in the data active = activity change below about -60%; inconclusive = no clear call, values can overlap the other calls; inactive = above about -39%
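Steps: HFFs plated, 16 h 37C; compounds added; HCMV-luciferase added to MOI 1 PFU/cell; 72 h 37C; OneGlo reagent, 5 min room temperature; luminescence read, normalized to controls.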
FMDV inh: High Throughput Screening for Foot and Mouth Disease Virus Antivirals | FMDV antiviral cell-based qHTS | Potency, µM (highest dose often 57.9 µM), actives largely listed as inhibitors | actives 1.2% (n = 410,000) | AID 1159524, 2015; calls by dose curve; tested in HEK293T cells; note: read-out not given here; nearly all actives have a fitted effect of over 45% in size
LASV entry inh: qHTS for Inhibitors of binding or entry into cells for Lassa Virus. actives 1.2% (n = 300,000). Potency, µM (titrated, usually from 37.9 µM), most hits filed as inhibitors. AID 540256, 2011. Lassa virus pseudotype entry inhibition, cell reporter; calls by dose curve; tested in HEK293 cells; note: nearly all actives have a fitted effect of over 50% in size
MARV entry inh: qHTS for inhibitors of binding or entry into cells for Marburg Virus; Marburg virus pseudotyped entry inhibition, cell reporter; Potency, µM (doses to about 37.8 µM), actives largely listed as inhibitors; actives 1.8% (n = 300,000); AID 540276, 2011; calls by dose curve; tested in HEK293 cells
HCV inhibitor: qHTS Assay for Inhibitors of Hepatitis C Virus (HCV). Huh7.5.1 HCVcc-Cre infection, luciferase reporter, 44 h. Potency, µM (highest dose often 41.8 µM), hits mostly inhibitors. actives 3.4% (n = 340,000); active = well fitted inhibition curve with a large enough effect; inconclusive = small, poorly fitted or top-dose-only effect, or another doubt; inactive = no such curve, though single readings can be large or run the other way
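Reporter virus HCVcc-Cre (~0.5 moi) infects cells exposed to compound; seeding density 1,000 cells/well with 4 h settling beforehand. Luminescence, 15 sec read, taken 44 h post-infection following a 15 min RT substrate incubation.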
SARS PLpro yeast-1: qHTS of Yeast-based Assay for SARS-CoV PLP | S. cerevisiae expressing SARS-CoV PLpro, growth rescue | Potency, µM (doses to about 32.9 µM), most hits filed as activators | actives 0.19% (n = 330,000); calls by dose curve; note: nearly all actives have a fitted effect of over 55% in size
SARS PLpro yeast-2: qHTS of Yeast-based Assay for SARS-CoV PLP: Hit Validation | shares compounds with SARS PLpro yeast-1 | yeast expressing SARS-CoV PLpro, growth phenotype rescue | calls only | actives 19% (n = 1,000); call rule not given here
Each line names hits and unclear results; the compound was inactive in the other large screens (follow-up assays come after a bar, where shown). Sampled rows, rich in hits. Any-hit rate of the full collection: about 8%.

COc1ccc(NC(=O)CN2CCOCC2)cc1S(=O)(=O)N1CCCCC1	SARS PLpro yeast-1 inconclusive | SARS PLpro yeast-2 inactive
COCc1cc(C)nc2sc(C(=O)Nc3cc(C)ccc3F)c(N)c12	LASV entry inh inconclusive, MARV entry inh inconclusive (no result: HCV inhibitor, SARS PLpro yeast-1)
COc1ccc(/C=N/NC2=NS(=O)(=O)c3ccccc32)cc1	none (no result: LASV entry inh, MARV entry inh)
O=C(c1ccco1)N1CCN(c2ncnc3c2[nH]c2ccccc23)CC1	none (no result: HCMV inh, FMDV inh, LASV entry inh, MARV entry inh, HCV inhibitor)
CCCCCCN(C(=O)CCCCCN1C(=O)NC(c2ccc(-c3ccccc3)cc2)C(C(=O)OCc2ccccc2)=C1C)C(C(=O)NCCCC)C1CCCCC1 (centres undefined)	none (no result: FMDV inh, LASV entry inh, MARV entry inh, HCV inhibitor)
CCCn1c2ccccc2c2cnn(CC(=O)NCCCN3CCCCC3)c(=O)c21	FMDV inh inconclusive (no result: MARV entry inh)
COc1cc(OC)cc(-c2c(-c3cccs3)c3cc(-c4ccc(C(N)=O)cc4)ccc3n2C)c1	HCV inhibitor inconclusive (no result: LASV entry inh, MARV entry inh)
CCC1CCCCN1S(=O)(=O)c1ccc(C(=O)Nc2nnc(-c3cccs3)o2)cc1 (centres undefined)	LASV entry inh inconclusive, MARV entry inh inconclusive, HCV inhibitor inconclusive, SARS PLpro yeast-1 11µM (no result: HCMV inh) | SARS PLpro yeast-2 active
CCCCCC(=O)N1C[C@@H](n2cc(C3CC3)nn2)[C@H](O)C[C@H]1c1ccccc1	none (no result: HCMV inh, FMDV inh, MARV entry inh, HCV inhibitor, SARS PLpro yeast-1)
COc1ccc(C(F)(F)F)cc1N/C=C\c1nnnn1-c1ccccc1	HCV inhibitor inconclusive
CC(C)CCNC(=S)Nc1ccccc1F	HCMV inh inconclusive, HCV inhibitor inconclusive, SARS PLpro yeast-1 inconclusive | SARS PLpro yeast-2 active
COc1ccc(-c2nn(-c3ccccc3)cc2/C=N/NC(=S)NC(C)C)cc1OC	MARV entry inh inconclusive, HCV inhibitor inconclusive, SARS PLpro yeast-1 7.1µM | SARS PLpro yeast-2 active
ClCc1nnc(-c2cc3c(s2)CCCC3)o1	HCV inhibitor inconclusive, SARS PLpro yeast-1 inconclusive | SARS PLpro yeast-2 inactive
COCC(O)CNc1ccccc1 (centres undefined)	LASV entry inh inconclusive, SARS PLpro yeast-1 inconclusive | SARS PLpro yeast-2 inactive
O=C(NC(=S)Nc1ccccn1)c1ccco1	LASV entry inh inconclusive, MARV entry inh inconclusive, SARS PLpro yeast-1 3.2µM | SARS PLpro yeast-2 inactive
COc1ccccc1CN1CCN(C2CCN(C(=O)Nc3ccccc3)CC2)C(=O)C1=O	none (no result: MARV entry inh, HCV inhibitor, SARS PLpro yeast-1)
O=C(NC1CCCCC1)C(c1ccco1)N(Cc1cccnc1)C(=O)C1COc2ccccc2O1 (centres undefined)	LASV entry inh inconclusive, MARV entry inh inconclusive, SARS PLpro yeast-1 inconclusive (no result: FMDV inh) | SARS PLpro yeast-2 inactive
CC(=O)N1CCC(O)(c2cccc(C(F)(F)F)c2)CC1	none (no result: FMDV inh)
O=C1C=CC(=O)N1Nc1ccc(Br)cc1	SARS PLpro yeast-1 inconclusive | SARS PLpro yeast-2 inactive
COc1ccc(CCN(C)C(=S)Nc2cccc(C)c2)cc1OC	MARV entry inh inconclusive (no result: LASV entry inh)
COc1ccc2nc(SCC(=O)Nc3ccccc3)[nH]c2c1	LASV entry inh inconclusive (no result: SARS PLpro yeast-1) | SARS PLpro yeast-2 inactive
O=C1c2cccc3cc(Br)cc(c23)C(=O)N1Nc1ccc(Br)cc1	MARV entry inh inconclusive, HCV inhibitor inconclusive
CC1CCCCC1NC(=O)C(Cc1ccccc1)NS(=O)(=O)c1cccs1 (centres undefined)	MARV entry inh inconclusive, SARS PLpro yeast-1 inconclusive (no result: FMDV inh) | SARS PLpro yeast-2 inactive
COc1ccc2[nH]c3c(Cl)ncnc3c2c1	MARV entry inh inconclusive, HCV inhibitor inconclusive
N#CC(=C(c1ccccc1)c1ccccc1)c1ccccc1	none (no result: SARS PLpro yeast-1)
Cc1nn(Cc2ccccc2)c(C)c1/C=N/NC(=O)CNc1cccc(C(F)(F)F)c1	HCV inhibitor inconclusive, SARS PLpro yeast-1 11µM (no result: LASV entry inh, MARV entry inh) | SARS PLpro yeast-2 inactive
Cc1cccc(N2C(=O)CS(=O)(=O)C23C(=O)N(C)c2ccccc23)c1 (centres undefined)	none (no result: MARV entry inh, HCV inhibitor, SARS PLpro yeast-1)
O=C(/C=C/c1ccc(O)c(O)c1)NC(=O)c1ccccc1O	none (no result: LASV entry inh, MARV entry inh)
Cc1cccc(C)c1NC(=O)CN(C)C(=O)c1ccccc1SCC(=O)N1CCCC1	SARS PLpro yeast-1 14µM | SARS PLpro yeast-2 inactive
COc1ccccc1CNC(=O)Cn1ncc2c3ccccc3n(Cc3ccccc3C)c2c1=O	none (no result: HCV inhibitor, SARS PLpro yeast-1)
C[C@@H]1CCCCO[C@@H](CN(C)S(=O)(=O)c2cccs2)[C@@H](C)CN([C@H](C)CO)C(=O)c2cc(NS(=O)(=O)c3ccccc3)ccc2O1	FMDV inh inconclusive (no result: LASV entry inh, MARV entry inh, HCV inhibitor, SARS PLpro yeast-1)
Clc1nc2sccn2c1/C=N/n1cnc2ccccc21	HCV inhibitor inconclusive, SARS PLpro yeast-1 inconclusive (no result: FMDV inh) | SARS PLpro yeast-2 inactive
CC(C)=CC[N+]1(C)CCCCC1	none
CCOCCCn1c(N)c(C(=O)Nc2sc3c(c2C(=O)OC)CCCC3)c2nc3ccccc3nc21	SARS PLpro yeast-1 inconclusive (no result: FMDV inh) | SARS PLpro yeast-2 inconclusive
O=S1(=O)N=C(N/N=C/c2ccccn2)c2ccccc21	LASV entry inh inconclusive, SARS PLpro yeast-1 22µM | SARS PLpro yeast-2 active
Cc1ccc(Cn2c(=O)n(CC3CCC(C(=O)N4CCC(C)CC4)CC3)c(=O)c3sccc32)cc1 (centres undefined)	FMDV inh inconclusive (no result: MARV entry inh, HCV inhibitor, SARS PLpro yeast-1)
C=CCn1c(SCC(=O)Nc2cc(C)on2)nc2c([nH]c3ccccc32)c1=O	SARS PLpro yeast-1 inconclusive | SARS PLpro yeast-2 inactive
CC(=O)Nc1ccc(-c2csc(NCc3ccco3)n2)cc1	MARV entry inh inconclusive, HCV inhibitor inconclusive, SARS PLpro yeast-1 inconclusive | SARS PLpro yeast-2 inactive
O=C(NC1CCCC1)C(=O)N(Cc1cccnc1)C(C(=O)NC1CCCC1)c1ccco1 (centres undefined)	none (no result: LASV entry inh, MARV entry inh)
CCCCN(C)Cc1c(C)[nH]c2ccc(OCC)cc2c1=O	HCMV inh inconclusive, SARS PLpro yeast-1 inconclusive (no result: LASV entry inh, MARV entry inh) | SARS PLpro yeast-2 inactive
C/C(=N\NC(=O)c1cc(-c2cccnc2)nc2ccccc12)c1ccc(O)cc1O	HCMV inh -94, LASV entry inh 6.3µM, MARV entry inh 7.1µM, HCV inhibitor 4µM, SARS PLpro yeast-1 inconclusive | SARS PLpro yeast-2 inactive
C/C(=N\NC(=S)NC1CCCCC1)c1ccccc1	HCMV inh inconclusive, SARS PLpro yeast-1 7.9µM | SARS PLpro yeast-2 active
CSc1ccc(Nc2nn(-c3ccc(OC(F)(F)F)cc3)nc2C(C)=O)cc1	HCMV inh inconclusive (no result: HCV inhibitor, SARS PLpro yeast-1)
CCOc1ccc2[nH]c3c(N4CCN(C(=O)c5ccco5)CC4)ncnc3c2c1	LASV entry inh inconclusive, MARV entry inh inconclusive
CCCCCCN(C(=O)CCCN1C(=O)NC(c2ccc([N+](=O)[O-])cc2)C(C(=O)OCc2ccccc2)=C1C)C(C)C(=O)NCCCC (centres undefined)	HCV inhibitor inconclusive, SARS PLpro yeast-1 inconclusive (no result: HCMV inh, LASV entry inh, MARV entry inh) | SARS PLpro yeast-2 inactive
CCOC(=O)c1cnn(Cc2ccccc2)c1N	SARS PLpro yeast-1 inconclusive (no result: FMDV inh) | SARS PLpro yeast-2 inactive
CCOC(=O)C(C)S(=O)(=O)c1ccc(C(F)(F)F)cn1 (centres undefined)	SARS PLpro yeast-1 inconclusive | SARS PLpro yeast-2 inactive
COC(=O)c1c(C)[nH]c(C(=O)OCC(=O)N(CC(C)C)c2c(N)n(Cc3ccccc3)c(=O)[nH]c2=O)c1C	HCV inhibitor inconclusive

Assay outcomes from PubChem BioAssay.
